# Data as given in PubChem BioAssay AID526 (National Center for Advancing Translational Sciences (NCATS), 2006).
# The whole screen tested about 67,000 compounds, of which fewer than 10 were called active. A selection follows. A number with no mark means an inactive call. Calls come from the whole dose curve; as a rule, active = well fitted activation curve with a large enough effect (not every such curve was filed as active); inconclusive = small, poorly fitted or top-dose-only effect, or another doubt; inactive = no such curve, though single readings can be large or run the other way.
# Assay: Ubiquitin-GFP Assay
# Settings: Ubiquitin-GFP reporter cells, proteasome inhibition, GFP fluorescence, untreated = 0%, 10 µM MG-132 = 100%; series mostly up to 45.9 µM; activation (GFP accumulation): at the top concentration
# From the text: NIH Chemical Genomics Center [NCGC]
# NIH Molecular Libraries Screening Centers Network [MLSCN]
# The ubiquitin-proteasome pathway is present within all eukaryotic cells and plays roles in normal cellular functions and disease-related dysfunction. Proteins are tagged with a poly-ubiquitin chain that targets them for the proteasome, a multimeric protease, that degrades the protein into peptides and free ubiquitin. The proteasome has a key role in regulating cell cycle and growth and is known to control the levels of cyclins and CDK inhibitors as well as tumor suppressor proteins. Additionally, the activation of NF- B is controlled by ubiquitin-labeling and degradation of the inhibitory protein I B . […] With this in mind, proteasome inhibitors such as MG-132 and PS-341 have been used to inhibit tumor cell growth.
# A cellular assay for ubiquitin-proteasome function was used to find chemical probes of this pathway. The assay used an ubiquitin-GFP construct expressed in U2OS cells (BioImage). Under basal conditions little GFP can be detected as it is degraded by the proteasome. However, treatment of the cells with a proteasome inhibitor such as MG-132 results in a rise in GFP levels that can be detected in as little as four hours. We used the Acumen-Explorer laser plate cytometer having a 488 nm laser as an excitation light source to detect the GFP. Compounds were screened in 1536-well plates using qHTS with a concentration-titration series range that varied from 46 uM to 2.9 nM.
# NCGC Assay Protocol Summary:
# Cells (U20S ps 2042) expressing ubiquitin (G76V-GFP) were maintained in DMEM with Glutamax-1 and high glucose, 10% FBS, 1% (v/v) penicillin-streptomycin, 0.5 mg/mL Geneticin (G418). The cells were seeded in 1536-well plates using a solenoid-based dispenser at 700 cells/5ul in DMEM medium with Glutamax-1 and high glucose containing 0.5% FBS, w/o phenol red, 25 mM HEPES. The plates were incubated at 37 °C/5% CO2 overnight. Then 23 nl of MG-132 in DMSO was added to the control wells at a final concentration of 10 uM. Next, 23 nL of library compounds in DMSO were added to the sample wells. The plates were incubated for 4 hrs at 37 °C/5% CO2. Following this incubation the plates were read on the Acumen using a cell object definition of 15 to 100 um in width and depth and a window of Total Intensity of between 77,200 and 2,720,000 FLU to enumerate GFP-expressing cells.
# The %Activity was determined from the basal and MG-132 treated control wells. %Activity was determined by normalizing to the difference in signal between basal cells (0% Activity) and cells incubated with 10 uM of the proteasome inhibitor MG-132 (100% Activity). Concentration-response curves were fitted to the signals arising from the GFP fluorescence.
# Assay Protocol Summary Table
# Sequence Parameter Value Description
# 2. Time O/N 37C incubation
# 4. Compound 23 nL Libraries (46 uM to 2.9 nM)
# 5. Time 4 hr 37C incubation
# 6. Detector Acumen Total Intensity, GFP fluorescence (488 ex/515 em)
# Keywords: NIH Roadmap, MLSCN, MLI, MLSMR, BioImage, proteasome, ubiquitin-GFP, qHTS, NCGC
row,SMILES,activation (GFP accumulation)
1,Cc1cc(=O)n2nc(N3CCCC(C(=O)N4CCN(C)CC4)C3)sc2n1 (stereo unspecified),-0.855%
2,CN(C)C(=O)/N=N\C(=O)N(C)C,0.779%
3,CCCC(CCC(=O)OC)(C(=O)OCC)c1csc(N)n1 (stereo unspecified),-4.11%
4,O=C(CSC1=NCCS1)Nc1nc(-c2ccccc2)cs1,-15.6%
5,COc1ccc(OC)c(C(=O)CSc2nnc(-c3cccs3)o2)c1,0%
6,Cc1ccc2cccc(O)c2[n+]1[O-],-6.52%
7,COc1ccc(OC)c(NC(=O)CSc2nc3cccnc3n2C)c1,-1.06%
8,CCCCC(=O)Nc1ccc(C(=O)NCCCn2ccnc2)cc1,-2.04%
9,CN1[C@H]2CC(OC(=O)[C@@H](CO)c3ccccc3)C[C@H]1[C@H]1O[C@H]12 (stereo partly specified),0.807% [at 20.5 µM]
10,Nc1ccc2c3c(cccc13)C(=O)NC2=O,-1.64%
11,Cc1ccc(Cn2ccc(NC(=O)C3C4CCC(C4)C3C(=O)O)n2)cc1 (stereo unspecified),13.5%
12,Cc1cccc(N2CCN(Cc3c(C)n(C)n(-c4ccccc4)c3=O)CC2)c1C,-18.2% [at 9.17 µM]
13,Cc1onc(-c2ccccc2Cl)c1C(=O)NCCn1ccc2ccccc21,16%
14,CCOC(=O)c1cc(-c2ccc(Cl)s2)nc2c1c(C)nn2C,-2.17%
15,COc1nc(NCc2ccc(Cl)cc2)nc(OC)n1,-9.93% [at 9.17 µM]
16,COc1ccc(-c2cc(C(F)(F)F)nc(SCCC(=O)NCc3ccco3)n2)cc1,-4.87%
17,COC(=O)C(C)Sc1ccc2nnc(-c3cccc(F)c3)n2n1 (stereo unspecified),11.7%
18,CCNc1ncc2nc(CCc3ccccc3)c(=O)n(-c3ccc(OC)cc3)c2n1,-0.0408%
19,Cc1nnc(C)n1/N=C/c1ccc(C(C)C)cc1,1.85%
20,O=C(CN1CCN(C2CCCCC2)CC1)Nc1ccccc1N1CCCCC1,-0.833%
21,CS(=O)(=O)N1CCC2(CCN(c3ccncc3)CC2)CC1,-4.81%
22,COc1ccccc1NC(=O)CSc1nnc(Cc2cccn2C)n1-c1ccc(F)cc1,6.14%
23,CNC(=O)CN1C(=O)c2ccccc2S1(=O)=O,12.9%

row,SMILES,activation (GFP accumulation)
1,Oc1c(CN2CCOCC2)ccc(CN2CCOCC2)c1O,-4.99% [at 9.17 µM]
2,Cc1cc(C)c2nc3c(c([C@H](O)[C@@H]4CCCCN4)c2c1)CC/C3=C/c1ccc(Cl)cc1,1.75% [at 9.17 µM]
3,O=C(Nc1c[nH]c(=O)[nH]c1=O)Oc1ccccc1,7.84% [at 9.17 µM]
4,CC(=O)Nc1nc(C)c(Cc2ccccc2)c(=O)[nH]1,-8.77%
5,O=C(NC(c1ccccc1)c1ccccc1)N1CCN(CCO)CC1,-0.276%
6,O=C(c1cnccn1)N1CCC2(CCN(Cc3cc(C(F)(F)F)cc(C(F)(F)F)c3)CC2)CC1,-15.1%
7,CC1(C)NC(=O)N(CCOc2cccc(Oc3ccccc3)c2)C1=O,15%
8,Cc1ccccc1NC(=O)c1cnn(-c2ccccc2)c1NC(=O)c1ccco1,-3.93%
9,c1ccc(CSCCc2ccncc2)cc1,0.403% [at 9.17 µM]
10,CCOC(=O)c1cc2cc(C)ccc2[nH]1,2.14%
11,Cn1c(=O)cc(OCCCC(=O)N2CCN(c3ccccn3)CC2)c2ccccc21,15.3%
12,COc1ccccc1-n1c(CNC(=O)c2ccccc2)nnc1SCC(=O)Nc1nnc(C)s1,-3.39%
13,COc1ccccc1-c1nc(NCCNC(C)=O)c2ccccc2n1,2.52%
14,CCc1ccc(-c2nnn(Cc3nc4ccccc4s3)n2)cc1,-6.9%
15,CC(=O)OCC(=O)[C@@]1(O)CC[C@@H]2[C@H]3CCC4=CC(=O)C=C[C@]4(C)[C@]3(F)[C@@H](O)C[C@@]21C,14% [at 20.5 µM]
16,CCC(=O)N1c2ccc(S(=O)(=O)CCC(=O)N3CCN(c4ccccc4)CC3)cc2CC1C (stereo unspecified),2.7%
17,CN(C)c1nc2n(c(=O)n1)CCO2,-3.46%
18,c1ccc(CCN2CCN=C2Cc2ccccc2)cc1,-3.08% [at 9.17 µM]
19,COc1ccccc1N1CCN(C(=O)c2cc(-c3ccc(Cl)c(Cl)c3)on2)CC1,-2.38%
20,Cc1nc(NC(=O)CCC(=O)O)sc1C(=O)N(C)C,2.7%
21,CN1CCN(CCCNC(=O)c2cc3c(=O)oc4ccccc4c3s2)CC1,-2.5%
22,COc1ccc(CC(=O)Nc2nc3n(n2)C(c2ccccc2)CC(=O)N3)cc1OC (stereo unspecified),4.29%
23,COc1c(C)c2c(c(O)c1C/C=C(\C)CCC(=O)O)C(=O)OC2,inactive
